Records with an inconclusive call do not appear. Unmarked numbers belong to inactive results. The source made the active and inactive calls. Calls come from the whole dose curve; as a rule, active = well fitted activation curve with a large enough effect in the repeat runs; inconclusive = weak or mixed curves; inactive = no such curve, though single readings can be large or run the other way.

In PubChem BioAssay (Tox21) one finds Potency and max activation data, which are given here for 18 molecules.
% is set by controls: 0 for no effect and ±100 for the full control effect.

Sequence of Nuclear receptor subfamily 1 group I member 2 (Rattus norvegicus) (Q9R1A7 whole entry, looked up): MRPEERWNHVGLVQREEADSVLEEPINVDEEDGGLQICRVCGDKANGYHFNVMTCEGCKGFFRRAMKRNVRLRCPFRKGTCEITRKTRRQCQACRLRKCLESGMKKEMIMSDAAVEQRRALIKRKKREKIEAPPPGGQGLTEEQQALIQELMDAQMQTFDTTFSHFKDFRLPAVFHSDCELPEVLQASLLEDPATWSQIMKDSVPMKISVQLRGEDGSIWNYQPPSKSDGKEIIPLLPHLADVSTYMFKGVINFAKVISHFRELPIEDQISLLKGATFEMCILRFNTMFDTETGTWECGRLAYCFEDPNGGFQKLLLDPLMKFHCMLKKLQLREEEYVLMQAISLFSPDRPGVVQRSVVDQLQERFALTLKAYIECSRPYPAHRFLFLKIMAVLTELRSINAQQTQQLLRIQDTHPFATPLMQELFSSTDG

The target of one assay is Nuclear receptor subfamily 1 group I member 2 (Homo sapiens) (UniProt O75469). Briefly: Human pregnane X receptor (PXR) small molecule agonists, qHTS assay (AID 1346982). Note: nearly all actives have a fitted effect of over 35% in size. Note: potency is the fitted concentration of half-maximal effect. As to conditions: PXR-Luc HepG2, CYP3A4 luciferase reporter, 24 h; series mostly up to 92.4 µM. A digest of the protocol: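 Luminescence (ONE-Glo, 30 min RT) after 24 hr compound exposure of PXR-Luc HepG2 cells; cells rested 5 hr post-plating in 5% charcoal-stripped FBS medium.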
Sequence of Nuclear receptor subfamily 1 group I member 2 (Homo sapiens) (O75469 whole entry, looked up): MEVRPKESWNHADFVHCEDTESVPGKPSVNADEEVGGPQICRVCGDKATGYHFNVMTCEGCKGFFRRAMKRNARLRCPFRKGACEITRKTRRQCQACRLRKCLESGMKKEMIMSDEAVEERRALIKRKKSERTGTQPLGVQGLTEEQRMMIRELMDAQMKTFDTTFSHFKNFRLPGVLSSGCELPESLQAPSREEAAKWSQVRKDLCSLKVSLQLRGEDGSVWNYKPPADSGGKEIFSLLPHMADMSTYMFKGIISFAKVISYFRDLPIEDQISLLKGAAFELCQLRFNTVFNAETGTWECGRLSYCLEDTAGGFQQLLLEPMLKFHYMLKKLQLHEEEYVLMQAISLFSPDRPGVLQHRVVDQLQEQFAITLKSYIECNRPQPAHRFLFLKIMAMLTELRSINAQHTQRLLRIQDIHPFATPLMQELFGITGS
In the case of `CC[C@H]1OC(=O)[C@H](C)[C@@H](O[C@H]2C[C@@](C)(OC)[C@@H](O)[C@H](C)O2)[C@H](C)[C@@H](O[C@@H]2O[C@H](C)C[C@H](N(C)C)[C@H]2O)[C@](C)(O)C[C@@H](C)CN(C)[C@H](C)[C@@H](O)[C@]1(C)O`, the Potency entry was “inactive”.

With `c1ccc(CCCc2ccncc2)cc1`, the Potency is 30.6 µM (active). As to `CC(C)c1ccc(C(=O)N=C(N)N)cc1S(C)(=O)=O`, the Potency entry is “inactive”. On the same count and under the same terms, under `Cc1ccc2c(c1[N+](=O)[O-])C(=O)c1ccccc1C2=O` stands 1.9 µM (active).

Take `O=c1[nH]c2cc(C(F)(F)F)c(N3CCOCC3)cc2n(CP(=O)(O)O)c1=O`: the Potency entry is “inactive”. Still for that read-out and setting: the same measure for `C1CCCCC1`: “inactive”. Same read-out and setting: under `C1=CCC2CC=CC2C1` (stereo unspecified) stands 54.4 µM (active); under `CN1CCCN(C(c2ccccc2)c2ccc(Cl)cc2)CC1` (stereo unspecified), “inactive”. The same measure, in the same setting: the same measure for `CC(CN(CCN(CC(C)OCCO)CC(C)OCCO)CC(C)OCCO)OCCO` (stereo unspecified): 3.31 µM (active).

In a further assay the target is Nuclear receptor subfamily 1 group I member 2 (Rattus norvegicus) (UniProt Q9R1A7). Description: Rat pregnane X receptor (rPXR) activation by small molecules, qHTS assay (AID 1346983). Note: nearly all actives have a fitted effect of over 20% in size. Note: potency is the fitted concentration of half-maximal effect. As to conditions: rPXR luciferase reporter cells, One-Glo luminescence, 24 h; max activation: active compounds read high. The procedure, abridged:
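Luminescent readout (One-Glo luciferase, 30 min room temperature) followed 24 hr compound treatment at 37 C of rPXR cells plated 2,000 per well and preincubated 5hr; qHTS format with compounds delivered in DMSO.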
On to `CCN(CC)C(=O)/C(C#N)=C/c1cc(O)c(O)c([N+](=O)[O-])c1`, for which the max activation is -6.1%. On the same count and under the same terms, under `O=C(O)CN1C(=O)c2cccc3cccc(c23)C1=O` stands -2.76%. Same read-out and setting: the same measure for `CCOC(=O)c1c(N)sc2c1CCN(Cc1ccccc1)C2`: -1.17%; for `CC[C@@H](CO)NCCN[C@@H](CC)CO`: 2.2%. With `Cc1cn([C@H]2C[C@H](F)[C@@H](CO)O2)c(=O)[nH]c1=O`, the max activation was -7.91%.

For the molecule `COc1cc(NC(C)CCCN)c2ncccc2c1` (stereo unspecified), the max activation was -6.86%.

In the case of `c1ccc2sc(SSc3nc4ccccc4s3)nc2c1`, the max activation is -4.43%. Consider `COc1cc(NCc2ccc3nc(N)nc(N)c3c2C)cc(OC)c1OC`, for which the max activation was -10.1%. Turning to `COC(=O)C1=C(C)NC(C)=C(C(=O)OC(C)(C)CN(C)CCC(c2ccccc2)c2ccccc2)C1c1cccc([N+](=O)[O-])c1` (stereo unspecified), the Potency is 3.98 µM (active). Turning to `O=c1[nH]c2cc(C(F)(F)F)c(N3CCOCC3)cc2n(CP(=O)(O)O)c1=O`, the max activation is -2.81%.

A further assay deals with Nuclear receptor subfamily 1 group I member 2 (Homo sapiens) (UniProt O75469). Description: CYP3A4 induction through human pregnane X receptor (PXR) by small molecules, qHTS assay (AID 1346984). Note: nearly all actives have a fitted effect of over 40% in size. As to conditions: DPX-2 HepG2 PXR, CYP3A4-luciferin luminescence, 24 h; series mostly up to 46.1 µM. The procedure, abridged: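 DPX-2 reporter cells; 24h cpd, 37C; Luciferin-IPA 3uM final x3h; One-Glo 30 min RT; lumi read.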
Regarding `CCN(CC)C(=O)/C(C#N)=C/c1cc(O)c(O)c([N+](=O)[O-])c1`, the Potency entry is “inactive”. For `CCOC(=O)c1c(N)sc2c1CCN(Cc1ccccc1)C2`, the Potency entry was “inactive”. For the molecule `CC[C@@H](CO)NCCN[C@@H](CC)CO`, the Potency result was “inactive”. The same measure, in the same setting: under `Cc1cn([C@H]2C[C@H](F)[C@@H](CO)O2)c(=O)[nH]c1=O` stands “inactive”; under `c1ccc2sc(SSc3nc4ccccc4s3)nc2c1`, “inactive”. With `COc1cc(NCc2ccc3nc(N)nc(N)c3c2C)cc(OC)c1OC`, the Potency result is “inactive”. For the molecule `O=c1[nH]c2cc(C(F)(F)F)c(N3CCOCC3)cc2n(CP(=O)(O)O)c1=O`, the Potency entry is “inactive”.
